Where “and” joins values, the source holds several entries; their conditions need not be identical. Identical values can stand only once. Records with an inconclusive call do not appear. A structure can be active in one record and inactive in another. Calls of active or inactive are those of the source. How the source made its calls: active means hit-call score of the fitted dose curve at least 0.9, where 1 is the maximum; inconclusive means response in the unintended direction; inactive means score below 0.9.
What was measured:
[1] = tested on: zebrafish Peroxisome Proliferator-activated Receptor gamma (PPARg), gene 557037; test: ATG_zfPPARg_XSP1: Attagene TRANS-FACTORIAL Multi-Species (XSP1) HepG2 Assay for zebrafish Peroxisome Proliferator-activated Receptor gamma (PPARg) (AID 2283801)
Outline: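 HepG2 cells transiently transfected with GAL4-UAS reporter units including a zebrafish PPARg–GAL4 chimera, dosed 24 h with 3 nM 6-alpha-fluorotestosterone present. Reporter mRNA quantified by RT-PCR, FAM labelling, HpaI digestion and capillary electrophoresis; induction versus DMSO.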

[2] = target: mouse Peroxisome Proliferator-activated Receptor gamma (PPARg), Pparg (gene 19016) (UniProt P37238); test: ATG_mPPARg_XSP1: Attagene TRANS-FACTORIAL Multi-Species (XSP1) HepG2 Assay for mouse Peroxisome Proliferator-activated Receptor gamma (PPARg) (AID 2283802)
Outline: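 HepG2 cells transiently transfected with GAL4-UAS reporter units driven by mouse PPARg–GAL4 chimera; 3 nM 6-alpha-fluorotestosterone present. After 24 h dosing, reporter mRNA quantified by RT-PCR, fluorescent labelling and capillary electrophoresis; gain of signal versus DMSO.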

[3] = target: Nuclear receptor subfamily 1 group I member 2 (Mus musculus) (UniProt O54915); test: ATG_mPXR_XSP1: Attagene TRANS-FACTORIAL Multi-Species (XSP1) HepG2 Assay for mouse Pregnane X Receptor (PXR) (AID 2283803)
Outline: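 Transiently transfected HepG2 cells expressing a receptor-Gal4 chimera drive a GAL4-UAS reporter; 3 nM 6-alpha-fluorotestosterone included. Reporter mRNA read 24 h post-dose by RT-PCR and capillary electrophoresis; gain of signal relative to DMSO.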

[4] = target: human Thyroid hormone Receptor alpha (TRa), THRA (gene 7067) (UniProt P10827); test: ATG_hTRa_XSP1: Attagene TRANS-FACTORIAL Multi-Species (XSP1) HepG2 Assay for human Thyroid hormone Receptor alpha (TRa) (AID 2283805)
Outline: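 HepG2 cells transiently transfected with GAL4-UAS reporter units expressing chimeric NR-Gal4 proteins, dosed 24 hours with 3 nM 6-alpha-fluorotestosterone present. Reporter mRNA measured by RT-PCR and capillary electrophoresis; gain of signal fitted versus DMSO.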

[5] = tested on: turtle Thyroid Hormone Receptor, alpha (TRa), gene 101949057; test: ATG_trTRa_XSP1: Attagene TRANS-FACTORIAL Multi-Species (XSP1) HepG2 Assay for turtle Thyroid Hormone Receptor, alpha (TRa) (AID 2283806)
Outline: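 HepG2 cells transiently transfected with GAL4-UAS reporter units and chimeric receptor-Gal4 constructs, with 3 nM 6-alpha-fluorotestosterone present. Reporter mRNA was quantified 24 h after dosing by RT-PCR, 6-FAM labelling and capillary electrophoresis; gain of signal versus DMSO.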

[6] = target: zebrafish Thyroid Hormone Receptor alpha (TRa), thraa (gene 30670) (UniProt Q98867); test: ATG_zfTRa_XSP1: Attagene TRANS-FACTORIAL Multi-Species (XSP1) HepG2 Assay for zebrafish Thyroid Hormone Receptor alpha (TRa) (AID 2283807)
Outline: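 HepG2 cells transiently transfected with GAL4-UAS reporter units including a zebrafish TRa–Gal4 chimera, dosed 24 h with 3 nM 6-alpha-fluorotestosterone present. Reporter mRNA quantified by RT-PCR and capillary electrophoresis; gain versus DMSO.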

[7] = target: human Thyroid hormone Receptor beta (TRb), THRB (gene 7068) (UniProt P10828); test: ATG_hTRb_XSP1: Attagene TRANS-FACTORIAL Multi-Species (XSP1) HepG2 Assay for human Thyroid hormone Receptor beta (TRb) (AID 2283808)
Outline: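 HepG2 cells transiently transfected with reporter units driving GAL4-UAS reporters for chimeric NR-Gal4 proteins; 24 h chemical exposure with 3 nM 6-alpha-fluorotestosterone present. Reporter mRNA quantified by RT-PCR and capillary electrophoresis, gain of signal versus DMSO.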

[8] = target: zebrafish Thyroid Hormone Receptor beta (TRb), thrb (gene 30607) (UniProt Q9PVE4); test: ATG_zfTRb_XSP1: Attagene TRANS-FACTORIAL Multi-Species (XSP1) HepG2 Assay for zebrafish Thyroid Hormone Receptor beta (TRb) (AID 2283809)
Outline: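 HepG2 cells transiently transfected with multiplexed GAL4-UAS reporter units expressing chimeric zebrafish TRb–Gal4. Dosed 24 h with 3 nM 6-alpha-fluorotestosterone present; reporter mRNA measured by RT-PCR, HpaI digestion and capillary electrophoresis; gain of signal versus DMSO.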

[9] = ATG_XTT_Cytotoxicity_XSP1: Cytotoxicity Assessment in the Attagene TRANS-FACTORIAL Multi-Species (XSP1) HepG2 Assay (AID 2283810)
Outline: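 XTT viability readout taken at 24 hours post-dosing in HepG2 liver cells co-treated with 3 nM 6-alpha-fluorotestosterone. Signal loss relative to DMSO controls reflects cytotoxicity.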

[10] = ATG_M_06_XSP2: Attagene TRANS-FACTORIAL Multi-Species (XSP2) HepG2 Assay for M06 Transcription Factor (Internal Marker) (AID 2283811);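 further: hits are increases in signal above the DMSO baseline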
Outline: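 HepG2 cells transiently transfected with GAL4-UAS multi-reporter constructs, dosed 24 h with 3 nM 6-alpha-fluorotestosterone plus 1.5 nM norgestrel present to stimulate androgen receptor. Reporter mRNA quantified by RT-PCR, 6-FAM labelling, HpaI digestion and capillary electrophoresis; gain-of-signal fitted versus DMSO baseline.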

[11] = tested on: turtle Estrogen Receptor (ERa), gene 101933533; test: ATG_trERa_XSP2: Attagene TRANS-FACTORIAL Multi-Species (XSP2) HepG2 Assay for turtle Estrogen Receptor (ERa) (AID 2283812);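 further: human HepG2 liver cells transiently expressing turtle ERa-Gal4 chimeric receptor; actives raise reporter signal above DMSO so AC50 reflects agonist activity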
Outline: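 HepG2 cells transiently transfected with GAL4-UAS reporter units expressing turtle ERa-Gal4 chimera. Reporter mRNA measured after 24 h dosing by RT-PCR, fluorescent labelling and capillary electrophoresis; gain of signal fitted versus DMSO.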

[12] = target: Estrogen receptor beta (Homo sapiens) (UniProt Q92731); test: ATG_hERb_XSP2: Attagene TRANS-FACTORIAL Multi-Species (XSP2) HepG2 Assay for human Estrogen Receptor (ERb) (AID 2283813);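 further: actives raise reporter mRNA above DMSO so AC50 reflects agonist induction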
Outline: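 HepG2 cells transiently transfected with GAL4-UAS reporter units and chimeric human ERb-Gal4, 24 h exposure. Reporter mRNA quantified by RT-PCR with FAM labelling, HpaI digestion and capillary electrophoresis; gain of signal versus DMSO.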

[13] = target: GAL4 Transcription Factor (Internal Marker), GAL4 (gene 855828) (UniProt P04386); test: ATG_GAL4_XSP2: Attagene TRANS-FACTORIAL Multi-Species (XSP2) HepG2 Assay for GAL4 Transcription Factor (Internal Marker) (AID 2283814);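 further: GAL4 reporter mRNA background control in MRTU transfected cells not a receptor target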
Outline: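 HepG2 cells transiently transfected with GAL4-UAS reporter units, stimulated with 3 nM 6-alpha-fluorotestosterone plus 1.5 nM norgestrel, dosed 24 h. Reporter mRNA by RT-PCR/capillary electrophoresis; gain-of-signal fit versus DMSO, background control.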

[14] = target: zebrafish Estrogen Receptor (ER1), esr1 (gene 259252) (UniProt P57717); test: ATG_zfER1_XSP2: Attagene TRANS-FACTORIAL Multi-Species (XSP2) HepG2 Assay for zebrafish Estrogen Receptor (ER1) (AID 2283816)
Outline: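 HepG2 cells transiently transfected with a GAL4-UAS reporter and a chimeric zebrafish ER1-Gal4 construct, dosed 24 h. Reporter mRNA quantified by RT-PCR, labelling, HpaI digestion and capillary electrophoresis, relative to DMSO.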

[15] = target: chicken Estrogen Receptor (ERa), ESR1 (gene 396099) (UniProt P06212); test: ATG_chERa_XSP2: Attagene TRANS-FACTORIAL Multi-Species (XSP2) HepG2 Assay for chicken Estrogen Receptor (ERa) (AID 2283817);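 further: actives raise reporter signal above DMSO so AC50 reflects ER activation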
Outline: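 HepG2 cells transiently transfected with multiplexed GAL4-UAS reporter units expressing chimeric chicken ERa-Gal4; 24 h compound exposure. Reporter mRNA measured by RT-PCR with 6-FAM labelling, HpaI digestion and capillary electrophoresis; gain-of-signal fitted versus DMSO.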

[16] = tested on: chicken Androgen Receptor (AR), gene 422165; test: ATG_chAR_XSP2: Attagene TRANS-FACTORIAL Multi-Species (XSP2) HepG2 Assay for chicken Androgen Receptor (AR) (AID 2283819);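 further: hits raise reporter mRNA above DMSO so potency is for activation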
Outline: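 HepG2 cells transiently transfected with chicken AR–GAL4 chimeric reporter constructs, stimulated with 3 nM 6-alpha-fluorotestosterone plus 1.5 nM norgestrel, dosed 24 h. Reporter mRNA quantified by RT-PCR and capillary electrophoresis; gain of signal fitted versus DMSO.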

[17] = tested on: frog Estrogen Receptor (ER), gene 398734; test: ATG_frER1_XSP2: Attagene TRANS-FACTORIAL Multi-Species (XSP2) HepG2 Assay for frog Estrogen Receptor (ER) (AID 2283821);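 further: hits raise reporter mRNA above DMSO baseline so potency means agonist or activator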
Outline: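 HepG2, transient MRTU transfection, chimeric NR-GAL4/UAS reporters; 24 h compound exposure, 24-well. Readout: reporter mRNA via RT-PCR + capillary electrophoresis, fluorescence. Positive fit vs DMSO baseline.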

[18] = tested on: zebrafish Estrogen Receptor (ER2b), gene 317733; test: ATG_zfER2b_XSP2: Attagene TRANS-FACTORIAL Multi-Species (XSP2) HepG2 Assay for zebrafish Estrogen Receptor (ER2b) (AID 2283823);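 further: fitted upward as reporter gain over DMSO so potency reflects activation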
Outline: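 Reporter transcripts quantified by RT-PCR, fluorescent labelling and capillary electrophoresis after 24 h dosing of transfected HepG2 expressing zebrafish ER2b-GAL4 fusion. Medium contained 3 nM 6-alpha-fluorotestosterone plus 1.5 nM norgestrel; DMSO baseline.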

[19] = tested on: zebrafish Estrogen Receptor (ER2a), gene 317734; test: ATG_zfER2a_XSP2: Attagene TRANS-FACTORIAL Multi-Species (XSP2) HepG2 Assay for zebrafish Estrogen Receptor (ER2a) (AID 2283818);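 further: hits raise reporter mRNA so AC50 reflects activation of zebrafish ER2a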
Outline: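 HepG2 cells transiently transfected with GAL4-UAS reporter units and chimeric zebrafish ER2a-Gal4, exposed 24 h; medium contains 3 nM 6-alpha-fluorotestosterone and 1.5 nM norgestrel. Reporter mRNA quantified by RT-PCR, HpaI digestion, capillary electrophoresis; gain versus DMSO.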

[20] = ATG_M_19_XSP2: Attagene TRANS-FACTORIAL Multi-Species (XSP2) HepG2 Assay for M32 Transcription Factor (Internal Marker) (AID 2283822)
Outline: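 Internal background marker in a multi-species nuclear receptor TRANS panel: transfected HepG2 cells exposed 24 h, with 3 nM 6-alpha-fluorotestosterone and 1.5 nM norgestrel present. Readout is RT-PCR of reporter transcripts resolved by capillary electrophoresis, gain-of-signal versus DMSO.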

Measured: AC50

Sequence of Estrogen receptor beta (Homo sapiens) (Q92731 whole entry, looked up, the tested form may be a part): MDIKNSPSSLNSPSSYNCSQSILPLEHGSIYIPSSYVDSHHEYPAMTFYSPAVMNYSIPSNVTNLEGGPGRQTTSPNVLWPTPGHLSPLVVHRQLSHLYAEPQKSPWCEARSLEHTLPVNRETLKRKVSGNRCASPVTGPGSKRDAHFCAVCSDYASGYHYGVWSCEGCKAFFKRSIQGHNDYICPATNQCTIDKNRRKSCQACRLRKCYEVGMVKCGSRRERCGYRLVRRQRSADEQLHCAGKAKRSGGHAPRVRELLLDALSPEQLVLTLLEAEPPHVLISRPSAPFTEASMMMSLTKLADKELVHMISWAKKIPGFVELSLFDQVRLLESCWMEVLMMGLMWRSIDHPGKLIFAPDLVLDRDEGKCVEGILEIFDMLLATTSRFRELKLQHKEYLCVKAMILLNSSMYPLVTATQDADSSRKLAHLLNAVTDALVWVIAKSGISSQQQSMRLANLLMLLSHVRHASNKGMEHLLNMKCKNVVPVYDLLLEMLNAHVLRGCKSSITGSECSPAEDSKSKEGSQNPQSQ
Sequence of chicken Estrogen Receptor (ERa), ESR1 (gene 396099) (P06212 whole entry, looked up, the tested form may be a part): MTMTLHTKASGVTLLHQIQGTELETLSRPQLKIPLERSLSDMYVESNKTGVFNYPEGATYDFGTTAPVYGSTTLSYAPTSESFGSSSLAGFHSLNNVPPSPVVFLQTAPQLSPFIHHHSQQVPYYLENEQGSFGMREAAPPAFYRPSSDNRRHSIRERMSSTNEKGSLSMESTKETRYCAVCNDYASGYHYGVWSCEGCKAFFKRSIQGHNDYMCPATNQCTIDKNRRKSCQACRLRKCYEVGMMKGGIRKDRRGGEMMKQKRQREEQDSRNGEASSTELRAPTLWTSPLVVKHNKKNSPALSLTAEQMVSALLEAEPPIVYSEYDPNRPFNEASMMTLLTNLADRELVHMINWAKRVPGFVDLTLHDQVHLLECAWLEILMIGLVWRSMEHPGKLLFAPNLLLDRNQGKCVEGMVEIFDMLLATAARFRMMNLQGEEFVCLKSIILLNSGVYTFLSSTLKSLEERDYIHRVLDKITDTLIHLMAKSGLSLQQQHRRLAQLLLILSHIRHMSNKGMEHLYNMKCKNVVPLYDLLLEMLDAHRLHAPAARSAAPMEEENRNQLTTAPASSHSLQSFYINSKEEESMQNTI
Sequence of zebrafish Estrogen Receptor (ER1), esr1 (gene 259252) (P57717 whole entry, looked up, the tested form may be a part): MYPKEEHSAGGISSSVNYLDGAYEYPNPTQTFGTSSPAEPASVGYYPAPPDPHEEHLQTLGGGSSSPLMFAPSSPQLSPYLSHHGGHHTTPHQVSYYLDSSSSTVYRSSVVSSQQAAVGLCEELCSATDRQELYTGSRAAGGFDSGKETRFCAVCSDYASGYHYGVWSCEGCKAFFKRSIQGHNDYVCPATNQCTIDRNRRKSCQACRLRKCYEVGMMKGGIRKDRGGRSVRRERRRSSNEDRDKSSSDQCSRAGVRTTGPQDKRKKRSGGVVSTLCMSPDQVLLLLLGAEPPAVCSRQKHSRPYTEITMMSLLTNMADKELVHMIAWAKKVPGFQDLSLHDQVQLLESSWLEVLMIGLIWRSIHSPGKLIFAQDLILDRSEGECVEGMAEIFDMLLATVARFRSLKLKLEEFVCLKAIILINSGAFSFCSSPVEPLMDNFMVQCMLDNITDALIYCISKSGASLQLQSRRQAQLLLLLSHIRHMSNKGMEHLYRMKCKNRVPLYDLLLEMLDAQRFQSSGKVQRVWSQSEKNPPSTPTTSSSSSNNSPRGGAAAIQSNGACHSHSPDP
Sequence of Nuclear receptor subfamily 1 group I member 2 (Mus musculus) (O54915 whole entry, looked up, the tested form may be a part): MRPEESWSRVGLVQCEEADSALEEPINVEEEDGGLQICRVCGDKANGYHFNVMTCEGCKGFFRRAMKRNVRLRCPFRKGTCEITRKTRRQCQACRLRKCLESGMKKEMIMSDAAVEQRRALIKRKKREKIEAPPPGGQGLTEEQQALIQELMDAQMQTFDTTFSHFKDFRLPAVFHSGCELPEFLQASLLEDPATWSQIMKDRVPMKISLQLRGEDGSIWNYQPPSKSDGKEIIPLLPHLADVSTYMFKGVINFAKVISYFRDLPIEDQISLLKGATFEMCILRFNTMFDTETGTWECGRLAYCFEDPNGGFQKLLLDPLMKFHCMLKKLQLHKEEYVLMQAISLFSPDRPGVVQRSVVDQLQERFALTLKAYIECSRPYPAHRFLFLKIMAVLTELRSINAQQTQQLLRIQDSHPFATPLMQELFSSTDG
Sequence of human Thyroid hormone Receptor alpha (TRa), THRA (gene 7067) (P10827 whole entry, looked up, the tested form may be a part): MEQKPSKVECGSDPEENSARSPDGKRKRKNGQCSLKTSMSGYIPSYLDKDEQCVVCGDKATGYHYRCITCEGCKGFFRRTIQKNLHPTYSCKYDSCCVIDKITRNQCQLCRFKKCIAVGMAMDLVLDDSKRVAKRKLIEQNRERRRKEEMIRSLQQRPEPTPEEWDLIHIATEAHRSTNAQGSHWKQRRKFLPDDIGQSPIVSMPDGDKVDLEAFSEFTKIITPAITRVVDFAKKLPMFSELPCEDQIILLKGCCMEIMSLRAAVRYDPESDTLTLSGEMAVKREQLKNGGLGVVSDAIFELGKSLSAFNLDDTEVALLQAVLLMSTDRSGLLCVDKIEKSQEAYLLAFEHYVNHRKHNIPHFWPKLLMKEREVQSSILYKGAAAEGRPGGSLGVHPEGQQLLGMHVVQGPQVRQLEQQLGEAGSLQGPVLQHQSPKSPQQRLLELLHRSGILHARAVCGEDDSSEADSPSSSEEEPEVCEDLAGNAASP
Sequence of GAL4 Transcription Factor (Internal Marker), GAL4 (gene 855828) (P04386 whole entry, looked up, the tested form may be a part): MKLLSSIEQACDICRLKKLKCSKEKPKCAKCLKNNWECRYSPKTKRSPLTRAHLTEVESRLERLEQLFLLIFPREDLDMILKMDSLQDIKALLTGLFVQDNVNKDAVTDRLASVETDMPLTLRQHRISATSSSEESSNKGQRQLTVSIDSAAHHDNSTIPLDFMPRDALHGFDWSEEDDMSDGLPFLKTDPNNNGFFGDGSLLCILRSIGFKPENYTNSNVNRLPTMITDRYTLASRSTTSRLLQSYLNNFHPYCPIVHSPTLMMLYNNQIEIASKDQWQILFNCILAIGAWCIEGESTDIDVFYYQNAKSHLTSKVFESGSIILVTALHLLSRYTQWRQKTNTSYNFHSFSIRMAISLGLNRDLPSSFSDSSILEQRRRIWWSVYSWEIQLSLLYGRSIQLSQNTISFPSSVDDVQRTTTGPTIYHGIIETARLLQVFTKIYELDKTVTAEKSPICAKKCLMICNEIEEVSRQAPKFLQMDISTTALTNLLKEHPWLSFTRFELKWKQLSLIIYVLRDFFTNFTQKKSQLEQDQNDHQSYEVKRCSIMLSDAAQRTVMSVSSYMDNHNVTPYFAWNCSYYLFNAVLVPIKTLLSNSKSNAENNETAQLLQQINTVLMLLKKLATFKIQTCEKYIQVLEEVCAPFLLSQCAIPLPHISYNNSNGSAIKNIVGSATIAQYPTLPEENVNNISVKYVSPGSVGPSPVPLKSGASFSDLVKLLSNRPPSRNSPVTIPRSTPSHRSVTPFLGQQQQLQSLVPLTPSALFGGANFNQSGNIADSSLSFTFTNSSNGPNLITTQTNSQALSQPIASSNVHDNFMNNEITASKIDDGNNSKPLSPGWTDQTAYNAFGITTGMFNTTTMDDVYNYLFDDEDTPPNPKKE
Sequence of zebrafish Thyroid Hormone Receptor alpha (TRa), thraa (gene 30670) (Q98867 whole entry, looked up, the tested form may be a part): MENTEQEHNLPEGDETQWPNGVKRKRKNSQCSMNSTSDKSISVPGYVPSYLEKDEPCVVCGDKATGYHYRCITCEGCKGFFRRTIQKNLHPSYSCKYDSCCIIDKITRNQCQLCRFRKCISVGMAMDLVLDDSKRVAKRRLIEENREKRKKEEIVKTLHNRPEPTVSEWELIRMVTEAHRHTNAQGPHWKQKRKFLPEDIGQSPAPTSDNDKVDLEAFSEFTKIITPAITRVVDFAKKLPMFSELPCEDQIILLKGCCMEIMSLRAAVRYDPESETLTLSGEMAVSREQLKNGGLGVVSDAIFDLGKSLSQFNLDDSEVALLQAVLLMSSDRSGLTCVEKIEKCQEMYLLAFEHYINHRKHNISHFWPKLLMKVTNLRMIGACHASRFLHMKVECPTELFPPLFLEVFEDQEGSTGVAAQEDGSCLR
Sequence of zebrafish Thyroid Hormone Receptor beta (TRb), thrb (gene 30607) (Q9PVE4 whole entry, looked up, the tested form may be a part): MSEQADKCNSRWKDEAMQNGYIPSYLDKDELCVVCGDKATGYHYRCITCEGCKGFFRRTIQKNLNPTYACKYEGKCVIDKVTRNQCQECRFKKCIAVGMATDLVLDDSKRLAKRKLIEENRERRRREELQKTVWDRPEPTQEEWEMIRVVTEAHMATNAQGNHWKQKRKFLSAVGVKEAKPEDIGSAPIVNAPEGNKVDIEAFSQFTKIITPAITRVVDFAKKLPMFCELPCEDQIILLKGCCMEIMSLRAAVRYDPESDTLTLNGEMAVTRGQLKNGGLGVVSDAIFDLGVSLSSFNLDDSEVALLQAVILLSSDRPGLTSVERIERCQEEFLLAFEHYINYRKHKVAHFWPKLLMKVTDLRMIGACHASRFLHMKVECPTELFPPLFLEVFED
Sequence of human Thyroid hormone Receptor beta (TRb), THRB (gene 7068) (P10828 whole entry, looked up, the tested form may be a part): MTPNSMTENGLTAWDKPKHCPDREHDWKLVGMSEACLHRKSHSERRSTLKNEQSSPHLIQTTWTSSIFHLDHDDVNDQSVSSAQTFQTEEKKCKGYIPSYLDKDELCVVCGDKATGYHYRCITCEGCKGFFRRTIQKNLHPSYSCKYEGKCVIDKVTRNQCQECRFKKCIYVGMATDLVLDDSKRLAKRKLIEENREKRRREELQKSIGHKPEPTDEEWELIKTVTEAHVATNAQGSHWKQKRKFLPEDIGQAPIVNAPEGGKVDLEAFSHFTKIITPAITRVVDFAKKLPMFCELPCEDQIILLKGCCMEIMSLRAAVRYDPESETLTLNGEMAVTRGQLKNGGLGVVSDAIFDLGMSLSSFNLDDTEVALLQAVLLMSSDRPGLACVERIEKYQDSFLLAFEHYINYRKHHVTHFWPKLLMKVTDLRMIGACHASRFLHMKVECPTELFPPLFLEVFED

O=P(OC(CCl)CCl)(OC(CCl)CCl)OC(CCl)CCl
inactive: [4] | [5] | [6] | [7] | [8] | [9] | [10] | [11] | [12] | [13] | [14] | [15] | [16] | [17] | [18]
active: [1] 78.6 µM | [2] 25.8 µM | [3] 0.447 µM

Clc1nc(Cl)c(Cl)c(Cl)c1Cl
inactive: [12] | [14] | [19] | [17] | [20] | [18]
active: [11] 26.2 µM and 151 µM | [15] 26.6 µM and 86.3 µM | [17] 100 µM | [18] 184 µM

Oc1ccc2c(c1)-c1ccccc1C2
active: [11] 6.32 µM and 3.91 µM | [12] 5.52 µM and 2.58 µM | [14] 14.7 µM and 6.87 µM | [15] 4.69 µM and 2.17 µM | [19] 2.55 µM | [17] 4.78 µM and 2.89 µM | [18] 21.4 µM and 12.1 µM
inactive: [10] | [19]

From PubChem BioAssay (EPA / NIEHS)
